From the supplement of paper PMC6555819

Tests used:
Assay in all cases: PBM binding z-score (relative to random genomic background probes); higher = stronger binding; sequences stand for … in GC…GCGATTGACAGCGTAGAATGAAGG
[1] = system: FXR:RXRa (NR concentration 270 nM, RXRa partner concentration 90 nM)
Summary of the method: (§1)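 Regression normalization was applied to scanned fluorescence from custom Agilent 4×180K protein-binding microarrays. Before scanning, arrays were incubated 1 h with ligand-free nuclear receptor dimers, and binding was detected with antibodies against each partner (one per run). Binding z-scores use the random background probes as reference.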

[2] = system: LXRa:RXRa (NR concentration 270 nM, RXRa partner concentration 90 nM)
Summary of the method: as §1

[3] = system: LXRa homodimer (NR concentration 270 nM)
Summary of the method: as §1

[4] = system: LXRb:RXRa (NR concentration 270 nM, RXRa partner concentration 90 nM)
Summary of the method: as §1

[5] = system: LXRb homodimer (NR concentration 270 nM)
Summary of the method: as §1

[6] = system: PPARa:RXRa (NR concentration 270 nM, RXRa partner concentration 90 nM)
Summary of the method: as §1

[7] = system: PPARg:RXRa (NR concentration 180 nM, RXRa partner concentration 90 nM)
Summary of the method: as §1

[8] = system: PPARg:RXRa 270nM:90nM, anti-RXR (NR concentration 270 nM, RXRa partner concentration 90 nM)
Summary of the method: as §1

[9] = system: PPARg:RXRa 30nM:10nM, anti-RXR (NR concentration 30 nM, RXRa partner concentration 10 nM)
Summary of the method: as §1

[10] = system: PPARg:RXRa 90nM:30nM, anti-RXR (NR concentration 90 nM, RXRa partner concentration 30 nM)
Summary of the method: as §1

[11] = system: PPARg:RXRa DBDmut IVT, anti-RXR (DBD mutation: RXRa K156A/R161A, NR concentration 270 nM, RXRa partner concentration 90 nM)
Summary of the method: as §1

[12] = system: PPARg:RXRa IVT, anti-PPARg (NR concentration 270 nM, RXRa partner concentration 90 nM)
Summary of the method: as §1

[13] = system: PPARg DBDmut:RXRa IVT, anti-PPARg (DBD mutation: PPARg1 K132A/R137A, NR concentration 270 nM, RXRa partner concentration 90 nM)
Summary of the method: as §1

[14] = system: PPARg DBDmut IVT, anti-PPARg (DBD mutation: PPARg1 K132A/R137A, NR concentration 270 nM)
Summary of the method: as §1

[15] = system: PPARg homodimer (NR concentration 180 nM)
Summary of the method: as §1

[16] = system: PXR:RXRa (NR concentration 270 nM, RXRa partner concentration 90 nM)
Summary of the method: as §1

[17] = system: PXR homodimer (NR concentration 270 nM)
Summary of the method: as §1

[18] = system: RARa:RXR (NR concentration 270 nM, RXRa partner concentration 90 nM)
Summary of the method: as §1

[19] = system: RARa homodimer (NR concentration 270 nM)
Summary of the method: as §1

[20] = system: RARb:RXRa (NR concentration 270 nM, RXRa partner concentration 90 nM)
Summary of the method: as §1

Sequence | PBM binding z-score [1] | PBM binding z-score [2] | PBM binding z-score [3] | PBM binding z-score [4] | PBM binding z-score [5] | PBM binding z-score [6] | PBM binding z-score [7] | PBM binding z-score [8] | PBM binding z-score [9] | PBM binding z-score [10] | PBM binding z-score [11] | PBM binding z-score [12] | PBM binding z-score [13] | PBM binding z-score [14] | PBM binding z-score [15] | PBM binding z-score [16] | PBM binding z-score [17] | PBM binding z-score [18] | PBM binding z-score [19] | PBM binding z-score [20]
CCTCGGAGGACGGAAGGTCAGAGCTGTCCGCTTT | 1.07 | 1.43 | -0.129 | 0.901 | -1.26 | 1.57 | -0.636 | 0.361 | -0.964 | -0.314 | -0.591 | -0.453 | -1.93 | -2.58 | 1.18 | 1.33 | 0.186 | 1.76 | -0.121 | 2.6
ATCTGTAGGTTACATCCGGGTCATTCAGGCTATG | 1.94 | 4.67 | 1.97 | 2.81 | 1.35 | 3.22 | 1.98 | 2.56 | 0.963 | 1.83 | 3.84 | 4.04 | 1.35 | 1.89 | 1.96 | 3.52 | 1.9 | 3.18 | 0.982 | 2.34
CGTCCAAGATCAAAGGTCAGTGAAGAGATGACGG | 3.66 | 3.73 | 1.53 | 3.21 | 0.413 | 4.84 | 5.29 | 5.82 | 3.81 | 5.56 | 0.235 | 2.39 | 0.493 | -0.0647 | 3.36 | 3.67 | 0.13 | 5.06 | 1.29 | 4.37
TCTATTAGTTGATTAGGGGAACCGAAACAGCGGA | 0.954 | 0.771 | 0.585 | 0.845 | 1.38 | 0.915 | 0.0434 | 2.05 | 4.11 | 2.94 | 2.55 | 0.819 | 0.627 | 1.48 | 1.45 | 0.576 | 0.595 | 0.544 | 2.06 | 0.416
ATACCAAGGTGAACGTGAGGTCGTTGATACTAAC | 3.12 | 3.08 | 1.29 | 2.47 | -0.133 | 2.87 | 2.13 | 1.87 | 0.56 | 1.48 | 2.44 | 3.17 | 1.14 | 0.95 | 1.83 | 4.23 | 1.48 | 3.21 | 0.99 | 2.43
CGATCGAGGGCATGAGTTGATAGCAAATGCCGAT | 0.233 | -0.0163 | -0.798 | -0.0334 | -1.04 | 1.22 | 1.17 | 1.29 | -0.0363 | 0.755 | 2.46 | 1.93 | -0.505 | -0.163 | 0.296 | 0.228 | -0.306 | 0.106 | -0.984 | 1.94
CAAACTAGGTCAAGGTCAAGGTCGGTTTGTGCCA | 6.47 | 5.41 | 3.72 | 4.28 | 0.954 | 6 | 9.57 | 7.87 | 6.34 | 8.36 | 8.6 | 8.73 | 2.59 | 1.56 | 5.52 | 5.33 | 2.34 | 5.61 | 2.92 | 5.2
GCTACTAGGTCAGGTTGGTCAGCTAACGGGTACG | 1.47 | 0.811 | 0.0315 | 0.809 | 0.129 | 2.66 | 4.12 | 3.52 | 0.868 | 3.19 | 7.04 | 6.37 | 0.412 | 0.27 | 1.12 | 0.422 | -0.0861 | 0.74 | 0.258 | 3.26
CCTATTATTTGACCATAAGGGCAACCGAAGCTCG | 1.29 | 0.777 | 1.8 | 1.02 | 1.25 | 0.882 | 0.551 | 0.728 | 0.155 | 0.461 | 0.801 | 1.15 | 0.688 | 1.57 | 3.21 | 0.9 | 2.77 | 1.05 | 4.4 | 1.64
TCATATAGGTAAATGCTAGGTGAAAGTCCGATCT | 1.23 | 1.02 | 0.256 | 0.834 | -0.0467 | 1.43 | 1.09 | 2.44 | 3.65 | 3.19 | 3.92 | 2.74 | 1.21 | 1.03 | 0.763 | 0.713 | 0.387 | 1.07 | 1.52 | 0.642
TAGCCTAGGTCATACGGGCCAGTATAGTGTCGGC | 4.14 | 3.21 | 0.859 | 1.8 | -0.00996 | 3.5 | 2.18 | 2.57 | 0.318 | 1.54 | 1.67 | 2.89 | -0.195 | -0.639 | 0.811 | 1.66 | -0.13 | 2.4 | 0.0154 | 3.56
ATCGAAAGATCGAGGTGAGTATAGAGAAAGGGAA | 0.0424 | 0.111 | -0.321 | -0.262 | -0.23 | 0.469 | 0.553 | 0.362 | 0.533 | 0.418 | -0.0862 | 1.27 | 0.466 | 0.643 | -0.144 | -0.176 | -0.105 | 0.139 | -0.0593 | 0.194
TCTATTAGTTGATTAGGGCAAACGAAACAGCGGA | 0.336 | 0.43 | 0.307 | 0.724 | 0.369 | 0.691 | 0.317 | 1.62 | 3.24 | 2.29 | 1.88 | 1.04 | 0.889 | 1.04 | 0.195 | 0.343 | 0.106 | 0.325 | 0.996 | 0.708
CAAACTAGGTCACGACAGGTCAAAGTCGAATGAC | 6.86 | 7.66 | 5.39 | 6.7 | 0.955 | 6.08 | 9.79 | 7.85 | 6.54 | 8.02 | 8.69 | 9.13 | 4.46 | 5.24 | 4.07 | 6.3 | 0.87 | 6.14 | 1.65 | 5.04
ATCTCTAGGCAAAGTTCAGTGAAAGATCGATAGA | 0.723 | 1.38 | 0.839 | 0.819 | 0.16 | 1.95 | 2.49 | 3.78 | 1.93 | 3.67 | 0.488 | 0.697 | 0.713 | 0.549 | 0.889 | 1.8 | 1.43 | 1.02 | 0.783 | 2.54
